Outcome and AC50 data for three compounds are collected here from PubChem BioAssay (EPA / NIEHS).

Settings in all cases: mRNA level, 48 h; actives raise or lower the signal
Read-out in one assay: Caspase-3 (Homo sapiens) (UniProt P42574)
The assay is described as follows: LTEA_HepaRG_CASP3: Life Technologies and Expression Analysis (LTEA) Assay for cysteine-aspartic acid protease (CASP3) using HepaRG (AID 2283477). The method in brief: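 Transcript-level assay: CASP3 mRNA in human HepaRG after 48 h treatment, eight half-log concentrations from 100 uM in 0.5% DMSO, quantified by qRT-PCR.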

Read-out in assay [1]: Cytochrome P450 (CYP24A1), CYP24A1 (gene 1591)
The assay is described as follows: LTEA_HepaRG_CYP24A1: Life Technologies and Expression Analysis (LTEA) Assay for Cytochrome P450 (CYP24A1) using HepaRG (AID 2283478). The method in brief:
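Gene expression of CYP24A1 by TaqMan qRT-PCR in HepaRG after 48 h treatment, highest concentration 100 uM; activity fitted in both directions relative to DMSO vehicle.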

Read-out in assay [2]: Cytochrome P450 (CYP1A2), CYP1A2 (gene 1544)
The assay is described as follows: LTEA_HepaRG_CYP1A2: Life Technologies and Expression Analysis (LTEA) Assay for Cytochrome P450 (CYP1A2) using HepaRG (AID 2283479). The method, boiled down:
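In duplicate wells, HepaRG cultures maintained in 0.5% DMSO were treated 48 h across an 8-point, half-log series topping at 100 uM; phenobarbital (1 mM) served as induction control. Expression was read by qRT-PCR.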

Read-out in assay [3]: cysteine-aspartic acid protease (CASP8), CASP8 (gene 841)
The assay is described as follows: LTEA_HepaRG_CASP8: Life Technologies and Expression Analysis (LTEA) Assay for cysteine-aspartic acid protease (CASP8) using HepaRG (AID 2283480). The method in brief:
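Differentiated HepaRG cells in serum-free induction medium, 48 h exposure, eight-point half-log series from 100 uM in 0.5% DMSO, duplicates. CASP8 mRNA by qRT-PCR, normalized to ACTB, GAPDH, POLR2A; bidirectional fit versus DMSO.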

Read-out in assay [4]: Cytochrome P450 (CYP2B6), CYP2B6 (gene 1555)
The assay is described as follows: LTEA_HepaRG_CYP2B6: Life Technologies and Expression Analysis (LTEA) Assay for Cytochrome P450 (CYP2B6) using HepaRG (AID 2283481). The method in brief: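 Human HepaRG, 48 h dosing, 0.5% DMSO vehicle, top dose 100 uM. CYP2B6 transcript by qRT-PCR, housekeeping-normalized, bidirectional curve fit.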

Read-out in assay [5]: Cytochrome P450 2C19 (Homo sapiens) (UniProt P33261)
The assay is described as follows: LTEA_HepaRG_CYP2C19: Life Technologies and Expression Analysis (LTEA) Assay for CYP2C19 using HepaRG (AID 2283482). The method in brief: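 Endpoint: CYP2C19 mRNA change, bidirectional fit vs 0.5% DMSO. Cells: HepaRG, 48 h exposure, eight-point series topping at 100 uM. Quantitation: qRT-PCR normalized to ACTB, GAPDH, POLR2A.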

Read-out in another assay: CYP2C8 (gene 1558)
The assay is described as follows: LTEA_HepaRG_CYP2C8: Life Technologies and Expression Analysis (LTEA) Assay for CYP2C8 using HepaRG (AID 2283483). The method in brief:
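Differentiated HepaRG cells in serum-free induction medium exposed 48 h in duplicate to 8 half-log concentrations from 100 uM in 0.5% DMSO. CYP2C8 mRNA by qRT-PCR normalized to ACTB, GAPDH, POLR2A; bidirectional fit versus DMSO.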

Read-out in a further assay: CYP2C9 (gene 1559)
The assay is described as follows: LTEA_HepaRG_CYP2C9: Life Technologies and Expression Analysis (LTEA) Assay for CYP2C9 using HepaRG (AID 2283484). The method in brief: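 Differentiated human HepaRG cells in serum-free induction medium were exposed 48 h to chemicals in 8-point half-log series from 100 uM (0.5% DMSO), in duplicate. CYP2C9 mRNA was measured by qRT-PCR, normalized to ACTB/GAPDH/POLR2A, with bidirectional fitting versus DMSO.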

Read-out in the next assay: CYP2E1 (gene 1571)
The assay is described as follows: LTEA_HepaRG_CYP2E1: Life Technologies and Expression Analysis (LTEA) Assay for CYP2E1 using HepaRG (AID 2283485). The method in brief: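 Differentiated HepaRG cells were treated in duplicate for 48 h with chemicals in 0.5% DMSO, from 100 uM downward in half-log dilutions. RNA was then analysed by qRT-PCR for CYP2E1 induction or loss.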

Read-out in another assay: CYP4A11 (gene 1579)
The assay is described as follows: LTEA_HepaRG_CYP4A11: Life Technologies and Expression Analysis (LTEA) Assay for CYP4A11 using HepaRG (AID 2283486). The method, boiled down: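 Human hepatic HepaRG cultures receive duplicate 48 h exposures across a concentration-response series topping at 100 uM. Expression changes in CYP4A11 are measured by qRT-PCR relative to DMSO controls.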

Read-out in assay [6]: Cytochrome P450 3A4 (Homo sapiens) (UniProt P08684)
The assay is described as follows: LTEA_HepaRG_CYP3A4: Life Technologies and Expression Analysis (LTEA) Assay for CYP3A4 using HepaRG (AID 2283487). The method, boiled down:
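HepaRG, 48 h exposure, 8-pt CRC from 100 uM (half-log), 0.5% DMSO, duplicates; serum-free induction medium. Readout: CYP3A4 mRNA, qRT-PCR, ACTB/GAPDH/POLR2A normalization. Bidirectional fit vs DMSO.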

Read-out in assay [7]: DNA damage-inducible transcript 3 (DDIT3), DDIT3 (gene 1649)
The assay is described as follows: LTEA_HepaRG_DDIT3: Life Technologies and Expression Analysis (LTEA) Assay for DNA damage-inducible transcript 3 (DDIT3) using HepaRG (AID 2283488). The method, boiled down: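 Changes in DDIT3 transcript, in either direction relative to 0.5% DMSO vehicle, were quantified by TaqMan qRT-PCR after 48 h chemical exposure of HepaRG cells at 8 concentrations, maximum 100 uM.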

Read-out in assay [8]: Pro-epidermal growth factor (Homo sapiens) (UniProt P01133)
The assay is described as follows: LTEA_HepaRG_EGF: Life Technologies and Expression Analysis (LTEA) Assay for Epidermal growth factor (EGF) using HepaRG (AID 2283489). The method, boiled down:
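Concentration-response mRNA assay: HepaRG cells dosed 48 h (max 100 uM, 0.5% DMSO), EGF measured by qRT-PCR and normalized to ACTB/GAPDH/POLR2A.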

Read-out in assay [9]: Early growth response protein 1 (EGR1) transcription factor, EGR1 (gene 1958)
The assay is described as follows: LTEA_HepaRG_EGR1: Life Technologies and Expression Analysis (LTEA) Assay for Early growth response protein 1 (EGR1) transcription factor using HepaRG (AID 2283490). The method, boiled down: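 Differentiated HepaRG cells in serum-free induction medium exposed 48 hours, duplicate, to 8 half-log concentrations up to 100 uM in 0.5% DMSO. EGR1 mRNA measured by TaqMan qRT-PCR, normalized to ACTB, GAPDH, POLR2A; bidirectional fit versus DMSO.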

Read-out in assay [10]: Cytochrome P450 3A7 (Homo sapiens) (UniProt P24462)
The assay is described as follows: LTEA_HepaRG_CYP3A7: Life Technologies and Expression Analysis (LTEA) Assay for CYP3A7 using HepaRG (AID 2283492). The method in brief:
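qRT-PCR of CYP3A7 in HepaRG lysates after 48 h treatment; concentration-response (8 points, max 100 uM) analysed bidirectionally relative to 0.5% DMSO controls.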

Read-out in the next assay: CYP3A5 (gene 1577)
The assay is described as follows: LTEA_HepaRG_CYP3A5: Life Technologies and Expression Analysis (LTEA) Assay for CYP3A5 using HepaRG (AID 2283493). The method in brief: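 mRNA induction or loss of CYP3A5 assessed in HepaRG after 48 h dosing, 100 uM top concentration, duplicate wells; TaqMan qRT-PCR with ACTB, GAPDH, POLR2A normalization; 0.5% DMSO as negative control.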

Read-out in assay [11]: Fatty Acid-Binding Protein 1 (FABP1), FABP1 (gene 2168)
The assay is described as follows: LTEA_HepaRG_FABP1: Life Technologies and Expression Analysis (LTEA) Assay for Fatty Acid-Binding Protein 1 (FABP1) using HepaRG (AID 2283494). The method, boiled down: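 Differentiated human HepaRG cells exposed 48 h in serum-free induction medium to eight half-log concentrations up to 100 uM (0.5% DMSO), duplicate. FABP1 mRNA by qRT-PCR, normalised to ACTB, GAPDH, POLR2A; bidirectional fitting against DMSO.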

Read-out in assay [12]: Cytochrome P450 4A22 (Homo sapiens) (UniProt Q5TCH4)
The assay is described as follows: LTEA_HepaRG_CYP4A22: Life Technologies and Expression Analysis (LTEA) Assay for Cytochrome P450 4A22 (CYP4A22) using HepaRG (AID 2283495). The method in brief: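 Concentration-response (8 points, max 100 uM, 0.5% DMSO) in human HepaRG liver cells after 48 h exposure. CYP4A22 mRNA by TaqMan qRT-PCR with housekeeping-gene normalization.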

Read-out in assay [13]: Cytochrome P450 7A1 (Homo sapiens) (UniProt P22680)
The assay is described as follows: LTEA_HepaRG_CYP7A1: Life Technologies and Expression Analysis (LTEA) Assay for Cytochrome P450 7A1 (CYP7A1) using HepaRG (AID 2283496). The method in brief:
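Gene expression endpoint in human HepaRG liver cells treated for 48 h with test chemicals (up to 100 uM, 0.5% DMSO). Values come from bidirectional concentration-response fitting versus DMSO.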

Read-out in assay [14]: Ezrin (EZR), EZR (gene 7430)
The assay is described as follows: LTEA_HepaRG_EZR: Life Technologies and Expression Analysis (LTEA) Assay for Ezrin (EZR) using HepaRG (AID 2283491). The method, boiled down: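 Read-out is EZR transcript level by qRT-PCR, normalized to three housekeeping genes and fitted bidirectionally against the DMSO control. Human HepaRG cells received test chemicals for 48 h at eight half-log concentrations up to 100 uM in 0.5% DMSO.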

Structures are written as SMILES. The source made the active and inactive calls. How the source made its calls: active means hit-call score of the fitted dose curve at least 0.9, where 1 is the maximum; inactive means score below 0.9.

Cytochrome P450 3A4 (Homo sapiens), sequence (P08684 whole entry, looked up): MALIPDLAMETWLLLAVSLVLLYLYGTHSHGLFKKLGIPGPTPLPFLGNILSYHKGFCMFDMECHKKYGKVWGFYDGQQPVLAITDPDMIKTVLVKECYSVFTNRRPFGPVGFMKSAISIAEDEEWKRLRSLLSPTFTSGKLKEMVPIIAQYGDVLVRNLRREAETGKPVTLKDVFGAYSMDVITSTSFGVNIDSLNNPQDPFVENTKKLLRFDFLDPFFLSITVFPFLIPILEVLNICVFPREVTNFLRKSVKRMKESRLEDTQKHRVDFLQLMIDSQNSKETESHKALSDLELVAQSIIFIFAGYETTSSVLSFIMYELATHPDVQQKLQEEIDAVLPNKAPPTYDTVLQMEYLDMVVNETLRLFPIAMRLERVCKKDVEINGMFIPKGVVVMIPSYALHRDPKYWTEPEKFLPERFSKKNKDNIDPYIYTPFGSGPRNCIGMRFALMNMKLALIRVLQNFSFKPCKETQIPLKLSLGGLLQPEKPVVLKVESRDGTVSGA
Caspase-3 (Homo sapiens), sequence (P42574 whole entry, looked up): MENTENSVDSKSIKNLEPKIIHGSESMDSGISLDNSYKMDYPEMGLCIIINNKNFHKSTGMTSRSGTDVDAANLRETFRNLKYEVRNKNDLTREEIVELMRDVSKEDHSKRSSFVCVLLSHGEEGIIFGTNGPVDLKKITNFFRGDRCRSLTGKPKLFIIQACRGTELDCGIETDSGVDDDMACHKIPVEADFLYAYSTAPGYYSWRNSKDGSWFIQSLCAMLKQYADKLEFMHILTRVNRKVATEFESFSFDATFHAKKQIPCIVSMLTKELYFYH
Cytochrome P450 3A7 (Homo sapiens), sequence (P24462 whole entry, looked up): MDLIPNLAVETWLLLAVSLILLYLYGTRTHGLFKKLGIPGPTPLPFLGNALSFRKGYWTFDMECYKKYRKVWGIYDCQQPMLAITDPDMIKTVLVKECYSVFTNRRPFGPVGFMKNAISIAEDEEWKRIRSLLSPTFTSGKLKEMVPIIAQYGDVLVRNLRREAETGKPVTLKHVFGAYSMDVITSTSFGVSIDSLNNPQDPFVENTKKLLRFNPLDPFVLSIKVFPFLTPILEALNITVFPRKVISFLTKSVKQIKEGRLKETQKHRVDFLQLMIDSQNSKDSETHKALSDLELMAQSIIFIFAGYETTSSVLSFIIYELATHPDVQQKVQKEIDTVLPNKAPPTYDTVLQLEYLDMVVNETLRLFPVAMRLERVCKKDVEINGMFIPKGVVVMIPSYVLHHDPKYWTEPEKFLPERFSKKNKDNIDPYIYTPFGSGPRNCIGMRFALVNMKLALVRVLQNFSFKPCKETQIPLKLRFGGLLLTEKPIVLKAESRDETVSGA
Cytochrome P450 2C19 (Homo sapiens), sequence (P33261 whole entry, looked up): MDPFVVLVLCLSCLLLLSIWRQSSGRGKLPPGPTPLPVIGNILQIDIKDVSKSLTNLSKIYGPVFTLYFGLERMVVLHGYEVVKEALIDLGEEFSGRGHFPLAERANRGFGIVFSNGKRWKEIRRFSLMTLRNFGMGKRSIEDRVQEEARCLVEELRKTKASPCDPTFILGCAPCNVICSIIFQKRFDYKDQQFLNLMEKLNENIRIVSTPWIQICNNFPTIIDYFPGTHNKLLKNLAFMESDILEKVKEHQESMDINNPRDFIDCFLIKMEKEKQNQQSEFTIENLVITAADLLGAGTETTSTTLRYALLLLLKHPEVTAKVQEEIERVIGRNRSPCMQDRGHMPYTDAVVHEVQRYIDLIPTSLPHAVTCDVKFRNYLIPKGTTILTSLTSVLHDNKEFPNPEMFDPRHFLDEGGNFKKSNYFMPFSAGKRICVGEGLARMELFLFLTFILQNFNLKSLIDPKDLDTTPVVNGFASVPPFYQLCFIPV

Regarding `Clc1cc(Cl)c(Cl)cc1Cl`, the compound was called inactive (with Caspase-3 (Homo sapiens); in assay [1]; in assay [2]; in [3]; in assay [4]; in [5]). The compound was called inactive (in the assay with CYP2C8 (gene 1558); in the assay with CYP2C9 (gene 1559); with CYP2E1 (gene 1571); with CYP4A11 (gene 1579); in [6]; in assay [7]). Also, the outcome (in assay [8]; in assay [9]; in [10]; in the assay with CYP3A5 (gene 1577); in assay [11]; in assay [12]) was inactive. Also, the outcome in [13] was inactive.

For `FC(F)(F)C(F)(F)C(F)(F)C(F)(F)C(F)(F)C(F)(F)CCI`, the call (with Caspase-3 (Homo sapiens); in assay [1]; in assay [2]; in assay [3]; in assay [4]; in assay [5]) was inactive. The outcome (in the assay with CYP2C8 (gene 1558); with CYP2C9 (gene 1559); with CYP2E1 (gene 1571); with CYP4A11 (gene 1579); in [6]; in [7]) was inactive. In addition, the result (in assay [8]; in assay [9]; in assay [14]; in [10]; with CYP3A5 (gene 1577); in assay [11]) was inactive. The compound was classed as inactive in assay [12] and in assay [13].

`CCOC(=O)CCC(=O)OCC`: the call (with Caspase-3 (Homo sapiens); in [1]; in assay [2]; in assay [5]; in the assay with CYP2C8 (gene 1558); with CYP2C9 (gene 1559)) was inactive. Moreover, the outcome (in the assay with CYP2E1 (gene 1571); with CYP4A11 (gene 1579); in assay [6]; in [7]; in [8]; in [9]) was inactive. Moreover, the call (in assay [14]; in [10]; with CYP3A5 (gene 1577); in [11]; in [12]; in assay [13]) was inactive. The concentration at half-maximal activity (AC50) (usually the concentration at which the activity in the assay is half-maximal) in [3] was 87.3 µM (active); in [4], 19.3 µM (active).
